This is a sample that favours compounds with a hit; in the whole collection about 3.8% have one here.
PrP UTR inh: inhibition of PrP 5' UTR reporter expression; inhibition, % (no concentration beside the values); 340,000 tested, 0.35% active; cell-based PrP 5' UTR mRNA reporter, plate reader; AID 488862, 2010; in the data active = inhibition above about 52%; also: 0 = median of the neutral control wells
Mtb FBA inh: Mtb FBA enzyme inhibitors, primary screen, biochemical, fluorescence, strain H37Rv. Fructose-bisphosphate aldolase (Mycobacterium tuberculosis (strain ATCC 25618 / H37Rv)), …. purified M. tuberculosis FBA, fluorescence read-out. inhibition, % at 1 µM. 360,000 tested, 2.3% active. AID 588726, 2011; in the data active = inhibition above about 27%;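 also: 0% = vehicle and 100% = reference inhibitor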
Target sequence (P9WQA3 whole entry, looked up): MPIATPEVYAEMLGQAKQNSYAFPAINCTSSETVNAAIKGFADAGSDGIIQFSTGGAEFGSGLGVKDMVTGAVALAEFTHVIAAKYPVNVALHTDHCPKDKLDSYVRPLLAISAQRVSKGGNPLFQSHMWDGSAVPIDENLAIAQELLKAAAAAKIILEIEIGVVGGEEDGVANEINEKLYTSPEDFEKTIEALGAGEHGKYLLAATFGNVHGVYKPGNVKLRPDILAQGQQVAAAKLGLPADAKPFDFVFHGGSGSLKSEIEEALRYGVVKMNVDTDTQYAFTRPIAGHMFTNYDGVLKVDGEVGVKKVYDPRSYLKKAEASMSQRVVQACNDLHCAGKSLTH
Mtb hypoxia rep: PubChem AID 1159583. M. tuberculosis hypoxia-regulated fluorescent reporter, fluorescence. fluorescence inhibition, % (concentration not given with the values). 300,000 tested, 0.1% active; in the data active = fluorescence inhibition mostly above about 23%, no sharp cut-off; inactive = mostly below about 17%
Yp Topo-I inh: Yersinia pestis topoisomerase I inhibitors, primary screen, biochemical, cleavage product accumulation, plate reader, single point. Y. pestis Topo-I cleavage product accumulation. 360,000 tested, 0.064% active. activity, % at 10 µM. DNA topoisomerase I (Yersinia pestis CO92); in the data active = activity above about 50%, passing the limit was not always enough
GDH-TPI inh: GDH-TPI coupling enzyme inhibitors, primary screen, artefact control for M. tuberculosis FBA inhibitor project, biochemical, absorbance, full deck; AID 588335, 2011; GDH-TPI coupled enzyme counterscreen, NADH absorbance; 360,000 tested, 1.2% active; inhibition, % at 4.8 µM; in the data active = inhibition above about 30%;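 also: 0% = DMSO wells and 100% = wells lacking the enzyme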
PrPC TRFRET: inhibitors of human cell surface prion protein PrPC, primary screen, cell-based, TR-FRET; Major prion protein (Homo sapiens), P04156; TR-FRET read-out; inhibition, % at 13.8 µM; 370,000 tested, 0.43% active; AID 720596, 2013; in the data active = inhibition above about 24%; also: 0% = median of the test wells and 100% = reference compound wells
* = called active by the depositor; / = not tested or not shown; + = active, no number.

SMILES	PrP UTR inh	Mtb FBA inh	Mtb hypoxia rep	Yp Topo-I inh	GDH-TPI inh	PrPC TRFRET
Cc1nc(CNS(=O)(=O)c2ccc(Br)cc2)cs1	-10	-1	3	9	0	-3
Cc1cc(C)c([N+](=O)[O-])cc1-c1ccc(/C=N/c2c(-c3ccco3)nc3ccccn23)o1	-17	1	/	-7	33*	-12
Cc1csc(CNc2ncnc3ccc(-c4cccnc4)cc23)c1	-6	0	2	-3	0	-1
Cc1ccc2nc(C)c(C(=O)N/N=C/c3ccc(N4CCOCC4)cc3)cc2c1	-17	-3	/	1	41*	3
COc1ccc(-c2nc(C#N)c(N3CCc4ccccc4C3)o2)cc1OC	-8	150*	-4	0	41*	11
CCC(C)OC(=O)c1c(N)n(Cc2cccs2)c2nc3ccccc3nc12 (stereo not drawn)	-40	137*	9	2	7	17
Nc1nc(NCCCN2CCOCC2)nc(NCc2ccccc2)c1[N+](=O)[O-]	-1	-2	2	4	50*	-11
COc1ccc(Cl)cc1NC(=O)C(C)OC(=O)Cn1cc(C(F)(F)F)ccc1=O (stereo not drawn)	-18	-1	27*	-11	4	2
COc1ccc(C2CC=C(C(=O)O)C(c3ccccc3)N2S(=O)(=O)c2ccccc2C)cc1 (stereo not drawn)	/	/	13	/	/	/
CC(C)(C)C1C=C(C(=O)NCc2ccccc2)OC(OCCCCO)C1 (stereo not drawn)	/	/	4	/	/	/
CC(NC(=O)COC(=O)c1ccc(N2CCCC2=O)cc1)c1ccc(F)cc1 (stereo not drawn)	-15	1	33*	-2	2	-2
O=c1oc(Nc2ccccc2Cl)nc2ccccc12	-40	24	10	-5	3	-2
N#Cc1nc(-c2cccs2)oc1NCCCN1CCOCC1	-33	+	5	7	15	-1
Cc1cn(C(=O)c2ccccc2)c(=S)n1-c1ccc(Cl)cc1	-6	0	7	6	34*	3
O=c1c2ccccc2nc(/C=C/c2cccnc2)n1CCc1ccccc1	-19	0	/	10	37*	-13
CCOC(=O)c1ccc(NC(=O)Nc2ccc(Cl)cn2)cc1	-27	-4	6	-7	2	0
CNC(=O)N(O)C1N(/N=C/c2ccccc2F)C(=S)SC1(C)C (stereo not drawn)	-17	-4	/	-6	15	5
COc1cc(C=Nn2c(-c3ccccc3)n[nH]c2=S)cc(OC)c1O	/	/	11	/	/	/
CC=NNC(=O)c1cc(Br)ccc1O	/	/	2	/	/	/
Cc1ccc(C)c(N2CCN(S(=O)(=O)c3c(C)noc3/C=C/N(C)C)CC2)c1	-12	-5	/	-3	36*	7
N#C/C(=C\c1cn(-c2ccccc2)nc1-c1cccnc1)c1nnc2n1CCCCC2	3	3	0	22	39*	-14
Nc1nc2nc(-c3cccs3)cc(C(F)(F)F)n2n1	-54	+	13	1	9	-10
CCCC(=O)Nc1c2c(nc3ccccc13)N(c1ccccc1)CC2	0	192*	3	1	10	/
CCN1CC2C3C(=O)N(Cc4ccccc4)C(=O)C3[C@](Cc3ccccc3)(C1=O)N2C(=O)c1ccc(Cl)c(Cl)c1 (stereo partly drawn)	/	/	-6	/	/	/
CCOc1ccc(-c2c(C(=O)NN=Cc3ccsc3)nnn2-c2nonc2N)cc1	/	/	6	/	/	/
SMILES	PrP UTR inh	Mtb FBA inh	Mtb hypoxia rep	Yp Topo-I inh	GDH-TPI inh	PrPC TRFRET
COc1cc(/C=N/NC(=S)Nc2cccc(C(=O)O)c2)cc(OC)c1OC	-12	-1	/	3	41*	-9
CN(C(=O)COC(=O)c1ccccc1NC(=O)c1ccco1)C1CCS(=O)(=O)C1 (stereo not drawn)	-26	-2	-6	2	4	0
COc1cccc(/C=C2/SC(=O)N(CC(=O)N3CCc4ccccc4C3)C2=O)c1OCC(=O)O	-8	-2	/	21	32*	-25
COc1ccc(OCC(O)CN2CCOCC2)cc1 (stereo not drawn)	-10	-3	3	-3	-2	3
CCN(CC)c1ccc(/C=N/NC(=O)c2cccc(S(=O)(=O)Nc3ccccc3OC)c2)cc1	-18	-1	/	15	18	12
COc1cc(/C=N/NC(=O)c2cc(-c3cccs3)nc3ccccc23)ccc1O	-2	7	/	-7	56*	-4
Clc1ccc(C=Cc2ccccn2)cc1	-84	-1	25	7	18	-5
CN(C)/C=C/C(=O)c1cccc(Cl)c1	-17	-3	2	17	42*	-4
CN(C)/C=C/C(=O)c1cccc(C(F)(F)F)c1	-17	3	-8	-11	50*	2
CCOC(=O)C1=C(COC(=O)/C=C/c2ccc(OC)cc2)NC(=O)NC1C (stereo not drawn)	-16	3	-1	-1	17	1
COc1ccc2cc(C(=O)NN=Cc3cc(OC)c(OC)c(OC)c3)[nH]c2c1	/	/	-4	/	/	/
Fc1cccc(Cl)c1C=NNc1c(Cl)cncc1Cl	/	/	3	/	/	/
COc1ccc(N(N=C2Sc3ccccc3C2=O)C(C)=O)cc1	/	/	6	/	/	/
Cc1c(C)c2cc(Cl)c(OC(C)C(=O)NCCN3CCOCC3)cc2oc1=O (stereo not drawn)	-10	20	7	2	0	1
O=c1c2ccccc2nc2n1CCCCN2	-25	68*	/	-5	3	-2
CNc1cncc(-c2cccc(C(=O)N(C)C)c2)n1	/	+	/	0	19	-9
COc1cccc(/C=N/NC(=O)N/N=C/c2cccc(OC)c2O)c1O	-50	1	/	12	20	8
COc1ccc(-n2nc3cc(C)c(N)cc3n2)cc1Cl	-51	23	-6	-3	36*	5
C(=C\c1ccccc1)/C=N/Nc1nc2ccccc2[nH]1	-136	0	/	-26	39*	5
O=C(NN=Cc1cc(Br)cs1)c1c[nH]c2ccccc12	/	/	3	/	/	/
CN(C)CCCn1c(N)c(C#N)c2nc3ccccc3nc21	-20	146*	-18	4	16	-8
O=C(NN=C/C=C/c1ccccc1[N+](=O)[O-])c1cccnc1	/	/	-4	/	/	/
Cc1c(CC(=O)O)c(=O)oc2cc3occ(-c4ccccc4)c3cc12	-25	6	5	9	5	2
